We go through 9 compounds from PubChem BioAssay (NCI).

Test systems include NCI-H23 lung; NCI-H322M lung; HOP-62 NSCLC; HOP-92 NSCLC; NCI-H522 lung; 786-0 renal; COLO 205 colon; DU-145 prostate; K-562 leukemia; MALME-3M melanoma; MDA-MB-231 breast; RXF 393 renal; SF-268 CNS; SF-295 CNS; SF-539 CNS; UACC-257 melanoma; M14 melanoma; HCT-15 colon; A549/ATCC NSCLC.
Test in all cases: NCI-60 one-dose screen, 48 h (100 = growth as untreated, 0 = no growth, -100 = all killed)
Holding throughout (settings): 10 µM unless noted

This is part of a sample that, as a whole, favours compounds with a hit. Of some 83,000 tested, about 20% had one in any assay.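 Growth was measured after 48 h exposure to one concentration of compound in 96-well plates. Values under 10 count as active.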 A number with no mark means an inactive call. The source made the active and inactive calls.

For the compound `NCCNc1nc2ccc(F)cc2c2c(=O)c3cc(F)ccc3sc12`, the growth was 70.9% in the assay with NCI-H23 lung; 60.6% in the assay on NCI-H322M lung; 56.5% in the assay on HOP-62 NSCLC; 17.4% with HOP-92 NSCLC; 30.9% with NCI-H522 lung; 58.6% with 786-0 renal. Besides, the growth in the assay on COLO 205 colon was -52.2% (active); in the assay on DU-145 prostate it was 7.23% (active); in the assay on K-562 leukemia it was -44.2% (active); with MALME-3M melanoma it was 99%; in the assay on MDA-MB-231 breast it was 6.98% (active); in the assay with RXF 393 renal, 52.3%. Further, the growth in the assay on SF-268 CNS was 48.9%; in the assay with SF-295 CNS, 82.3%; with SF-539 CNS it was 73.6%; in the assay on UACC-257 melanoma, 79.4%; with M14 melanoma, 15.7%; in the assay with HCT-15 colon, 20.9%.

On to `COc1cc(/C=C2\CN(C)C/C(=C\c3cc(CN4CCOCC4)c(O)c(OC)c3)C2=O)cc(CN2CCOCC2)c1O`, for which the growth with NCI-H23 lung was 37.3%; in the assay on NCI-H322M lung, 67.5%; with HOP-62 NSCLC, 68.9%; in the assay with HOP-92 NSCLC, 93.2%; in the assay on NCI-H522 lung, 41%; in the assay with A549/ATCC NSCLC, 56.8%. Also, the growth with 786-0 renal was 76.6%; in the assay with COLO 205 colon it was 45.2%; in the assay on DU-145 prostate it was 28.5%; in the assay with K-562 leukemia it was 29.1%; with MALME-3M melanoma, 65.6%; in the assay on MDA-MB-231 breast, 69.5%. In addition, the growth in the assay with RXF 393 renal was 78%; in the assay with SF-268 CNS, 56.9%; in the assay with SF-295 CNS it was 77.1%; with SF-539 CNS it was 34.8%; with UACC-257 melanoma it was 71.2%; with M14 melanoma, 66.4%. In addition, the growth in the assay on HCT-15 colon is 64.8%.

Turning to `Cc1sc2ncn(CC(=O)Nc3ccc(S(N)(=O)=O)cc3)c(=O)c2c1C`, the growth is 102% in the assay with NCI-H23 lung; 96.8% with NCI-H322M lung; 101% with HOP-62 NSCLC; 102% in the assay with HOP-92 NSCLC; 92.5% in the assay on NCI-H522 lung; 98% in the assay with A549/ATCC NSCLC. Further, the growth was 101% with 786-0 renal; 112% with DU-145 prostate; 103% in the assay with K-562 leukemia; 102% in the assay with MALME-3M melanoma; 102% with MDA-MB-231 breast; 114% with RXF 393 renal. The growth in the assay with SF-268 CNS was 97.9%; in the assay on SF-295 CNS, 104%; in the assay on SF-539 CNS, 96%; with UACC-257 melanoma, 97.7%; in the assay on M14 melanoma, 114%; in the assay on HCT-15 colon, 102%.

On to `O=C1N=c2ccccc2=C1c1sc(=Nc2ccccc2)n(Nc2ccccc2)c1O`, for which the growth was 102% in the assay with NCI-H23 lung; 107% in the assay on NCI-H322M lung; 100% in the assay with HOP-62 NSCLC; 102% in the assay with HOP-92 NSCLC; 90.9% in the assay on NCI-H522 lung; 108% in the assay on A549/ATCC NSCLC. The growth in the assay with 786-0 renal is 101%; in the assay on COLO 205 colon, 116%; with DU-145 prostate, 115%; in the assay on K-562 leukemia, 94.4%; in the assay with MALME-3M melanoma, 108%; with MDA-MB-231 breast it was 95.1%. In addition, the growth in the assay with RXF 393 renal is 107%; in the assay on SF-268 CNS, 99.5%; with SF-295 CNS, 102%; in the assay with SF-539 CNS it was 104%; in the assay with UACC-257 melanoma, 106%; in the assay with M14 melanoma, 99.7%. For the same compound, in the assay with HCT-15 colon, the growth was 102%.

In the case of `CCOC(=O)C1=C(C)N=c2s/c(=C\c3cc(Cl)ccc3O)c(=O)n2C1c1ccc(OC)cc1` (stereo not given), the growth was 88.1% in the assay with NCI-H23 lung; 104% with NCI-H322M lung; 110% with HOP-62 NSCLC; 69.2% in the assay on HOP-92 NSCLC; 81% in the assay on NCI-H522 lung; 94.9% in the assay with A549/ATCC NSCLC. Moreover, the growth was 94.6% with 786-0 renal; 101% in the assay on COLO 205 colon; 107% in the assay with DU-145 prostate; 73.8% with K-562 leukemia; 109% with MALME-3M melanoma; 95.1% with MDA-MB-231 breast. The growth in the assay on RXF 393 renal was 80.9%; with SF-268 CNS it was 107%; with SF-295 CNS, 111%; with SF-539 CNS, 118%; in the assay on UACC-257 melanoma, 101%; with M14 melanoma, 88.4%. In addition, the growth with HCT-15 colon is 98.6%.

As to `Clc1ccc(Oc2ccc(Nc3ncnc4onc(-c5ccccc5)c34)cc2)c(Cl)c1`, the growth is 89.4% in the assay with NCI-H23 lung; 111% in the assay with NCI-H322M lung; 104% in the assay with HOP-62 NSCLC; 102% with HOP-92 NSCLC; 73.2% with NCI-H522 lung; 91.2% with A549/ATCC NSCLC. Moreover, the growth was 96.3% in the assay with 786-0 renal; 105% with COLO 205 colon; 106% in the assay with DU-145 prostate; 78.1% with K-562 leukemia; 105% in the assay with MALME-3M melanoma; 99.7% in the assay with MDA-MB-231 breast. The growth is 120% in the assay on RXF 393 renal; 102% in the assay on SF-268 CNS; 97% in the assay on SF-295 CNS; 98.8% with SF-539 CNS; 99% in the assay on UACC-257 melanoma; 95.6% in the assay with M14 melanoma. Further, the growth in the assay with HCT-15 colon was 89%.

Regarding `O=C(Nc1ccc(-c2nc3ccc(NC(=O)c4ccc(Cl)cc4)cc3[nH]2)cc1)c1ccc(Cl)cc1`, the growth with NCI-H23 lung is 56%; with NCI-H322M lung it was 10.4%; in the assay on HOP-62 NSCLC, 29.2%; in the assay with HOP-92 NSCLC, 41.2%; in the assay on NCI-H522 lung, -65.6% (active); in the assay with A549/ATCC NSCLC it was 4.64% (active). Besides, the growth was -22.8% (active) in the assay with 786-0 renal; -74.3% (active) with COLO 205 colon; 44.1% in the assay with DU-145 prostate; -1.36% (active) in the assay on K-562 leukemia; -0.679% (active) in the assay on MDA-MB-231 breast; -49% (active) with RXF 393 renal. For the same compound, the growth with SF-268 CNS was 43.7%; in the assay on SF-295 CNS it was -68% (active); with SF-539 CNS, -68.2% (active); in the assay with UACC-257 melanoma, -15.8% (active); in the assay on M14 melanoma, 2.14% (active); with HCT-15 colon, 32.1%.

For the compound `COc1ccc(C2C3=C(COC3=O)N(CCO)c3cc4c(cc32)OCCO4)cc1` (stereo not given), the growth in the assay on NCI-H23 lung is 97.2%; in the assay with NCI-H322M lung, 125%; with HOP-62 NSCLC it was 80.4%; in the assay with HOP-92 NSCLC it was 102%; with NCI-H522 lung, 58.2%; with 786-0 renal it was 87.5%. Further, the growth with COLO 205 colon was 84.2%; in the assay with DU-145 prostate, 106%; in the assay on K-562 leukemia, 53.1%; in the assay on MALME-3M melanoma it was 103%; with MDA-MB-231 breast it was 91.2%; with RXF 393 renal it was 75.5%. In addition, the growth was 86.5% with SF-268 CNS; 55.8% in the assay with SF-295 CNS; 83.1% in the assay on SF-539 CNS; 69% in the assay on UACC-257 melanoma; 77.7% in the assay on M14 melanoma; 65.6% in the assay with HCT-15 colon.

For the compound `COc1ccc(N)c(-c2cc3c(c4c2[nH]c2ccc(OC)cc24)CCCC3)c1`, the growth with NCI-H23 lung is 91.2%; with NCI-H322M lung it was 71.5%; in the assay on HOP-62 NSCLC, 70.4%; in the assay on HOP-92 NSCLC it was 72.2%; in the assay on 786-0 renal, 78.3%; with COLO 205 colon it was 102%. The growth is 83.7% in the assay with DU-145 prostate; 76.8% with K-562 leukemia; 108% in the assay with MALME-3M melanoma; 77.6% in the assay on MDA-MB-231 breast; 87.1% in the assay on RXF 393 renal; 73.8% in the assay on SF-268 CNS. Also, the growth in the assay with SF-295 CNS was 88.8%; in the assay on SF-539 CNS, 98%; in the assay on UACC-257 melanoma, 67.9%; in the assay on M14 melanoma, 78.5%; in the assay on HCT-15 colon, 58.6%.
